Experimental data from PubChem BioAssay (Tox21).
The source made the active and inactive calls. Calls follow the shape of the full dose curve.

Molecular target: Thyrotropin-releasing hormone receptor (Homo sapiens) (UniProt P34981)
Assay: qHTS assay to identify small molecule agonists of the thyrotropin-releasing hormone receptor (TRHR) signaling pathway (AID 1346891);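 also: HEK293 cells expressing TRHR with calcium dye readout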
Conditions: TRHR-HEK293 calcium fluorescence, agonist mode; series mostly up to 57.6 µM
Summary of the method: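 Kinetic fluorescence (3 min, 1 s intervals) reported intracellular calcium after compound transfer onto TRHR-Hek293 cells pre-loaded with dye for 2 h at 37 °C.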

Thyrotropin-releasing hormone receptor (Homo sapiens), sequence (P34981 whole entry, looked up): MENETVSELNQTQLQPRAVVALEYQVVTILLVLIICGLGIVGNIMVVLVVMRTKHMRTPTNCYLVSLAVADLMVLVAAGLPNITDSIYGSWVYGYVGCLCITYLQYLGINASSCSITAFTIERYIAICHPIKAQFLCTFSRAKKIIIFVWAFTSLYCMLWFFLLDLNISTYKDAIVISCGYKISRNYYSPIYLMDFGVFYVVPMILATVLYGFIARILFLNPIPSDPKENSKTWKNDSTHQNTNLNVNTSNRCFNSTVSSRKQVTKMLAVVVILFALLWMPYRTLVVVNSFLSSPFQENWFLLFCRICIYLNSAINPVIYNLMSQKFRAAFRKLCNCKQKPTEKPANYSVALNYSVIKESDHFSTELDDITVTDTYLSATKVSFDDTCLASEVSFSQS

Row | Compound | outcome
1 | CCC(C)n1c(=O)[nH]c(C)c(Br)c1=O (centres undefined) | inactive
2 | CN1CCC(O)(c2ccc(F)cc2)C(C(=O)c2ccc(F)cc2)C1 (centres undefined) | inactive
3 | CC(=O)[C@H]1CC[C@H]2[C@@H]3CC[C@H]4C[C@H](O)CC[C@]4(C)[C@H]3C(=O)C[C@]12C | inactive
4 | O=C(O)c1cccc(Cl)c1 | inactive
5 | O=NN1CCN(N=O)CC1 | inactive
6 | CC1CCCCC1NC(=O)Nc1ccccc1 (centres undefined) | inactive
7 | CCOP(=O)(OCC)OP(=O)(OCC)OCC | inactive
8 | COC(=O)c1c(C(F)F)nc(C(F)(F)F)c(C2=NCCS2)c1CC(C)C | inactive
9 | C[N+](C)=CCl | inactive
10 | CC(=O)Nc1cc([As](=O)(O)O)ccc1O | inactive
11 | CCOP(=S)(OCC)SCSP(=S)(OCC)OCC | inactive
12 | CCC(=O)c1ccccc1 | inactive
13 | N#CCCC#N | inactive
14 | CSc1ccc(C(=O)C(C)(C)N2CCOCC2)cc1 | inactive
15 | c1ccc(N2CCNCC2)cc1 | inactive
16 | CC(C)(C)OC(=O)c1ncn2c1[C@@H]1CCCN1C(=O)c1c(Br)cccc1-2 | inactive
17 | CC(N)=S | inactive
18 | CCCCOC(=O)c1ccccc1N | inactive
19 | COc1cc(C[C@@H](C)N)c(OC)cc1C | inactive
20 | CNC(=O)Oc1ccccc1C1OCCO1 | inactive
21 | CCOC(=O)NC(=S)Nc1ccccc1NC(=S)NC(=O)OCC | inactive
22 | Cc1cc(C)c(C(=O)P(=O)(C(=O)c2c(C)cc(C)cc2C)c2ccccc2)c(C)c1 | inactive
23 | C#C[C@]1(O)C=C[C@H]2[C@@H]3CCC4=CC(=O)CC[C@@H]4[C@H]3CC[C@@]21CC | inactive
24 | O=c1oc2ccccc2c(O)c1C1CCCc2ccccc21 (centres undefined) | inactive
25 | CCCCc1c(C)nc(NCC)[nH]c1=O | inactive
26 | OC(Cn1cncn1)(c1ccc(F)cc1)c1ccccc1F (centres undefined) | inactive
27 | CC(CC(C#N)(c1ccccc1)c1ccccc1)N(C)C (centres undefined) | inactive
28 | CNCC(=O)c1ccc(O)c(O)c1 | inactive
29 | CCN(Cc1ccc(Cl)nc1)/C(=C/[N+](=O)[O-])NC | inactive
